Source: PubChem
Shown are actives, neighbours in structure and some others; about 3.5% of the full set was active somewhere.
Tau fluor cs = counter-screen for tau fibril formation inhibitors; Potency, µM (doses to about 57.7 µM); AID 1463; 280,000 compounds, 0.93% hits; tau K18 P301L Alexa594 fluorescence, heparin fibrillization; further: nearly all actives have a fitted effect of over 55% in size
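Human tau K18 P301L (15 uM unlabeled, 0.24 uM Alexa 594-labeled) in 100 mM sodium acetate pH 7 with 20 uM heparin, 6 hr at 37 C. ThT 30 uM added, 1 hr ambient; Alexa 594 FP and total fluorescence read at 555/632 nm.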
Tau ThT inhib = inhibitors of human tau fibril formation, thioflavin T binding | recombinant tau K18 P301L, heparin-induced fibrillization, ThT fluorescence | Potency, µM (highest dose often 57.4 µM), most hits filed as inhibitors | 270,000 compounds, 2.1% hits; further: nearly all actives have a fitted effect of over 55% in size
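ThT emission at 510 nm, taken 1 hr after adding 30 uM dye, quantifies aggregates formed when 20 uM heparin acts on human tau K18 P301L for 6 hr at 37 C.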
TRb-SRC2 inh = disrupts binding of human TR beta to SRC2; P10828; TRbeta-SRC2 peptide binding, fluorescence polarization; receptor liganded with 1 µM T3; Potency, µM (series often up to 106 µM), most hits filed as inhibitors; 280,000 compounds, 0.065% hits; AID 1469; further: nearly all actives have a fitted effect of over 50% in size
Target sequence (P10828 whole entry, looked up): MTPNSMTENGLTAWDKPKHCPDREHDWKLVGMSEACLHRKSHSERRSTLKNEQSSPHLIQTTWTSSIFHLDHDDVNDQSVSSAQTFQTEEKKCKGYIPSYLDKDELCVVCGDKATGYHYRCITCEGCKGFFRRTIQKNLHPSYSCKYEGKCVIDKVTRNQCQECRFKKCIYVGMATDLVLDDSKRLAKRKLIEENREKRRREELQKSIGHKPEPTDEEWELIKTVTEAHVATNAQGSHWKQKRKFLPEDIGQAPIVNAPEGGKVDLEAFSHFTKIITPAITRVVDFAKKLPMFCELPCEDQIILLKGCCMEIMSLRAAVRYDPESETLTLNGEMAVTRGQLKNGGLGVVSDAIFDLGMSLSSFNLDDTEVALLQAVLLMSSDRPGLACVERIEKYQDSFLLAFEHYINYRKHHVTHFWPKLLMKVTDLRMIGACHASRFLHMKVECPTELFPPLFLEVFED
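Human TRb ligand-binding domain (0.6 uM) is mixed with 20 nM Texas Red SRC2 peptide and 1 uM T3; after compound addition and 5 hr at ambient temperature, polarization is measured and normalized to unbound and bound controls.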
Tau FP inhib = blocks human tau fibril formation measured by polarization; 280,000 compounds, 0.39% hits; AID 1468; K18 P301L tau heparin fibrillization, Alexa594 FP, 6 h; P10636; Potency, µM (top dose mostly 57.7 µM), hits mostly inhibitors; further: nearly all actives have a fitted effect of over 55% in size
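Human K18 P301L fragment (15 uM unlabeled plus 0.24 uM Alexa 594-labeled) in 100 mM sodium acetate pH 7 with compound, aggregation induced by 20 uM heparin for 6 hr at 37 C. ThT (30 uM) added for 1 hr, then Alexa 594 FP read.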
JMJD2E inh = blocks human JMJD2E demethylase activity | JMJD2E catalytic domain, FDH-coupled NADH fluorescence (FDH is formaldehyde dehydrogenase) | 230,000 compounds, 1.6% hits | Potency, µM (doses to about 57.1 µM), most hits filed as inhibitors | AID 2147 | B2RXH2; active means well fitted inhibition curve with a large enough effect, not every such curve was filed as active; inconclusive means small, poorly fitted or top-dose-only effect, or another doubt; inactive means no such curve, though single readings can be large or run the other way; further: nearly all actives have a fitted effect of over 50% in size
TexasRed fluor = counter-screen for TRb-SRC2 inhibitors: fluorescence interference. 280,000 compounds, 0.29% hits. TRb/SRC2 Texas Red total fluorescence interference. Potency, µM (series often up to 106 µM); active means well fitted curve in either direction with a large enough effect; inconclusive means small, poorly fitted or top-dose-only effect
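Human TRβ ligand-binding domain (0.6 uM) and Texas Red SRC2 peptide (20 nM) in Tris buffer with 1 uM T3 and 5% DMSO were incubated with pinned compound for 5 hr at ambient temperature. Total fluorescence was computed as S + 2P (555/632 nm).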
A number is an active result; – = inactive; ? = inconclusive; · = no result given; ! = a repeat was not active; [ ] = remark or other dose. Unless noted, the call rests on the fitted dose curve; in most records, active means well fitted curve in the direction sought with a large enough effect; inconclusive means small, poorly fitted or top-dose-only effect, or another doubt; inactive means no such curve, though single readings can be large; an effect the other way counts as inactive or inconclusive.

SMILES | Tau fluor cs | Tau ThT inhib | TRb-SRC2 inh | Tau FP inhib | JMJD2E inh | TexasRed fluor
CO[C@H]1COC(=O)[C@H](C)COC(=O)[C@@H](Cc2ccccc2)NC(=O)C/C=C\[C@H]1C | –[11.6 µM] | –[11.5 µM] | –[11.2 µM] | –[11.6 µM] | · | –[11.2 µM]
O=C(COc1ncnc2sccc12)NC1CCCc2ccccc21 (configuration not stated) | – | – | – | – | – | –
CCCCN1C2=C(C(=O)CC(C)(C)C2)C(c2ccccc2)C2=C1c1ccccc1C2=O (configuration not stated) | – | 14µM | – | ? | ? | –
Oc1ccc(/C=N/Nc2ncnc3c2ncn3Cc2ccccc2)cc1O | ? | ? | – | – | 10µM | –
CC(C)CSC1=NSC2=NC(=O)/C(=C\c3coc4ccccc4c3=O)C(=N)N12 | ? | 28µM | – | ? | ? | –
COc1cccc2c1C(=O)c1c(O)c3c(c(O)c1C2=O)C[C@@](O)(C(C)=O)C[C@@H]3O[C@H]1C[C@H](N)[C@H](O)[C@H](C)O1 | – | 4µM | 22µM! | 25µM | 35µM! | 45µM![fluorescent]
CCC(CC)=NNc1ccc(S(N)(=O)=O)cc1[N+](=O)[O-] | – | ? | – | – | – | –
CCc1c(C)c2ccc(OCC(=O)OC)cc2oc1=O | – | – | – | – | ? | –
Nc1ccc2oc(Cc3ccc(Cl)cc3)nc2c1 | ? | 22.4µM | – | ? | · | –
COC(=O)c1ccc(C2=NOC(C)(c3sc(-c4ccccc4)nc3C)C2)cc1 (configuration not stated) | – | – | – | – | – | –
COC(=O)CCC(=O)OC1(C)C(=O)C2=CN(C3CCCC3)C(c3ccc(OC)cc3)=CC2=C(Br)C1=O (configuration not stated) | –[11.6 µM] | 16µM | –[11.2 µM] | ? | ? | –[11.2 µM]
Nc1ccc(Br)c2c1C(=O)c1ccccc1C2=O | ? | 5µM | – | – | – | –
COC(=O)C(O)(CC(=O)Nc1ccc(OC(F)(F)F)cc1)C(F)(F)F (configuration not stated) | – | – | – | – | – | –
O=C1C2C3C=CC(C3)C2C(=O)N1/N=C/c1cc(Br)cc([N+](=O)[O-])c1O (configuration not stated) | – | 7.94µM | – | – | – | –
S=C(Nc1ccc2nc(-c3ccccn3)c(-c3ccccn3)nc2c1)N1CCCCC1 | –[2.34 µM] | – | – | –[2.34 µM] | – | –
Cc1ccc(N)cc1S(=O)(=O)N(C)C | – | – | – | – | – | –
CC(C)C1CC(C(F)(F)F)n2nc(C(=O)O)cc2N1 (configuration not stated) | – | – | – | – | – | –
COc1ccc(S(=O)(=O)N(C(=O)c2ccco2)c2cc3sc(=O)oc3c3ccccc23)cc1 | ? | 12.6µM | – | 20µM | 12.6µM | –
Cc1ccccc1NN=Nc1nc2c([nH]1)c(=O)n(C)c(=O)n2C | – | ? | – | – | – | –
CCCc1ccc(Oc2cn[nH]c2-c2ccc(O)cc2O)cc1 | 6.3µM[quencher] | ? | – | ? | – | –
CC1(C)CC(=O)C2=C(C1)N(Cc1ccco1)C(=O)C2(O)C(F)(F)F (configuration not stated) | – | – | – | – | – | –
CCOc1cc(-c2nc3ccccc3s2)ccc1O | 20µM[quencher] | ? | – | – | ? | –
CCn1c2ccccc2c2cc(CN3CCN(Cc4cc(OC)c(O)c(OC)c4)CC3)ccc21 | ? | ? | – | – | · | –
Clc1ccccc1N=C1SCCS1 | – | – | – | – | – | –
Oc1c(Cl)cc(Cl)cc1/C=C/c1ccc2cccc(O)c2n1 | ? | ? | – | – | – | –
Cc1ccc(C)c(NS(=O)(=O)c2cc3c(cc2Cl)NC(=O)CO3)c1 | 14.1µM[quencher] | – | – | – | · | –
O=C(Nc1ccc2c(c1)CCCN2C(=O)c1cccs1)c1ccccc1C(F)(F)F | – | – | – | – | · | –
CS(=O)(=O)c1ccccc1-c1nc(-c2cccc(Cl)c2)no1 | – | – | – | – | – | –
CC1CCCCN1S(=O)(=O)c1ccc(NC(=O)c2cccc(-n3cnnn3)c2)cc1 (configuration not stated) | 18µM[quencher] | – | – | ? | – | –
